Test [1] is described as follows: qHTS assay to identify small molecule antagonists of the thyroid receptor (TR) signaling pathway (AID 743065). Note: nearly all actives have a fitted effect of over 55% in size. Note: potency is the fitted concentration of half-maximal effect. The gist of the method:
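GH3.TRE-Luc rat pituitary cells (two TREs driving luciferase) were dosed with compound, then stimulated with 1 nM T3 (final) for 23.5 h at 37 C. ONE-Glo luminescence was the read-out, with CellTiter-Fluor fluorescence as the cytotoxicity counter-screen.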

For test [2], the system named is thyroid hormone receptor (rat, GH3 cells). The test can be described thus: qHTS assay to identify small molecule agonists of the thyroid receptor (TR) signaling pathway (AID 743066; calls by dose curve).
Test [3] can be described thus: qHTS assay to identify small molecule antagonists of the estrogen receptor alpha (ER-alpha) signaling pathway - cell viability counter screen (AID 743074; calls by dose curve;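 note: HEK293 cells carrying ER-alpha-UAS-bla reporter stimulated with 17beta-estradiol; nearly all actives have a fitted effect of over 45% in size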; note: potency is the fitted concentration of half-maximal effect). On the technique in general: qHTS replaces the single test concentration by a dilution series.
A short description of test [4]: qHTS assay to identify small molecule antagonists of the estrogen receptor alpha (ER-alpha) signaling pathway using the BG1 cell line - cell viability counter screen (AID 743081).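 Note: compound given together with 17beta-estradiol as the ER stimulus; series mostly up to about 70 µM; nearly all actives have a fitted effect of over 45% in size.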
The target of test [5] is Aromatase (Homo sapiens) (UniProt P11511). Briefly: qHTS assay to identify aromatase inhibitors (AID 743083). Note: nearly all actives have a fitted effect of over 55% in size. Note: potency is the fitted concentration of half-maximal effect.
Test [6] in a line: qHTS assay to identify aromatase inhibitors - cell viability counter screen (AID 743084).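 Note: cells stimulated with testosterone during compound exposure; nearly all actives have a fitted effect of over 55% in size.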 Note: potency is the fitted concentration of half-maximal effect.
Test [7] deals with Aryl hydrocarbon receptor (Homo sapiens) (UniProt P35869). The test can be described thus: qHTS assay to identify small molecule that activate the aryl hydrocarbon receptor (AhR) signaling pathway (AID 743085).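 Note: HG2L7.5c1 human HepG2 liver cells with stably integrated DRE-driven firefly reporter; series mostly up to about 70 µM; nearly all actives have a fitted effect of over 15% in size.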 A digest of the protocol: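 A multiplexed format paired cell viability (CellTiter-Fluor fluorescence) with AhR-dependent luciferase output (ONE-Glo luminescence) in the same wells of HepG2 DRE-luc cells after 24 h compound exposure at 37C.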

Test [8] is described as follows: qHTS assay to identify small molecule that activate the aryl hydrocarbon receptor (AhR) signaling pathway - cell viability counter screen (AID 743086).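 Note: HepG2 liver cells carrying the AhR DRE luciferase reporter; series mostly up to about 70 µM; nearly all actives have a fitted effect of over 45% in size.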 A digest of the protocol: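 HepG2-AhR-luc (HG2L7.5c1) cells, 4000/well, treated 24 h at 37 C with compound; viability measured as CellTiter-Fluor fluorescence after 30 min in the same wells as the luciferase read.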

A short description of test [9]: qHTS assay to identify small molecule antagonists of the peroxisome proliferator-activated receptor gamma (PPARg) signaling pathway - cell viability counter screen (AID 743194). Note: nearly all actives have a fitted effect of over 55% in size. Note: potency is the fitted concentration of half-maximal effect. A digest of the protocol: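 Cytotoxicity counter screen in PPARg-bla HEK293H cells, same wells as reporter assay. Compounds plus 50 nM rosiglitazone (final) for 17 h at 37 C, then viability read by CellTiter-Glo luminescence.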

Test [10] in a line: qHTS assay for small molecule agonists of the antioxidant response element (ARE) signaling pathway (AID 743202; active = well fitted activation curve with a large enough effect in the signal ratio in the repeat runs, not every such curve was filed as active; inconclusive = weak or mixed curves, or effect the other way; inactive = no such curve, though single readings can be large or run the other way; the % refers to the signal ratio; note: potency is the fitted concentration of half-maximal effect). A digest of the protocol: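 HepG2 ARE-bla reporter line, 2,000 cells/well; 5 h preincubation 37 C/5% CO2; compound (DMSO) 16 h 37 C; B/G FRET substrate 2 h RT; fluorescence intensity.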
Test [11] is described as follows: qHTS assay for small molecule agonists of the antioxidant response element (ARE) signaling pathway - cell viability counter screen (AID 743203; calls by dose curve; note: nearly all actives have a fitted effect of over 55% in size; note: potency is the fitted concentration of half-maximal effect). The gist of the method: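 Parallel cytotoxicity read-out for the ARE-bla screen: HepG2 reporter cells, 16 hrs with compounds, then CellTiter-Glo luminescence.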
Test [12] is described as follows: qHTS assay for small molecule activators of the heat shock response signaling pathway - cell viability counter screen (AID 743209). Note: nearly all actives have a fitted effect of over 50% in size. Note: potency is the fitted concentration of half-maximal effect. A digest of the protocol:
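To flag cytotoxic compounds, HSE-bla HeLa cells plated at 1500 cells/well were dosed for 5 h at 37 C, followed by the reporter FRET read and then CellTiter-Glo, with luminescence recorded 30 min after reagent addition.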

Test [13] is described as follows: qHTS assay to identify small molecule agonists of the peroxisome proliferator-activated receptor delta (PPARd) signaling pathway - cell viability counter screen (AID 743211). Note: nearly all actives have a fitted effect of over 55% in size. Note: potency is the fitted concentration of half-maximal effect. A digest of the protocol:
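Tox21 library compounds, delivered in DMSO, were incubated 17 h with PPARd-bla HEK293H cells; cytotoxicity was taken from CellTiter-Glo luminescence read 30 min after reagent addition.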

For test [14], the target named is Estrogen receptor (Homo sapiens) (UniProt P03372). Briefly: qHTS assay to identify small molecule agonists of the estrogen receptor alpha (ER-alpha) signaling pathway (AID 743075; calls by dose curve;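 note: HEK293 GripTite cells with ER-alpha and UAS-driven beta-lactamase reporter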; note: potency is the fitted concentration of half-maximal effect).
The target is the same in test [15]. Briefly: qHTS assay to identify small molecule agonists of the estrogen receptor alpha (ER-alpha) signaling pathway using the BG1 cell line (AID 743079). Note: nearly all actives have a fitted effect of over 20% in size. Note: potency is the fitted concentration of half-maximal effect.
Test [16] is described as follows: qHTS assay to identify small molecule antagonists of the estrogen receptor alpha (ER-alpha) signaling pathway using the BG1 cell line (AID 743080; calls by dose curve;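 note: BG1 cells stimulated with 17beta-estradiol alongside compound; nearly all actives have a fitted effect of over 25% in size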; note: potency is the fitted concentration of half-maximal effect). The gist of the method:
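Luminescence from a 4×ERE-luciferase reporter in BG1-Luc-4E2 cells served as read-out. Cells, pre-cultured 5 days in stripped-serum phenol-red-free medium, were exposed to compound with 17beta-estradiol co-stimulation for 21.5 h at 37 C.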

The target of test [17] is Peroxisome proliferator-activated receptor gamma (Homo sapiens) (UniProt P37231). Briefly: qHTS assay to identify small molecule agonists of the peroxisome proliferator-activated receptor gamma (PPARg) signaling pathway (AID 743094; active = well fitted activation curve with a large enough effect in the signal ratio in the repeat runs, not every such curve was filed as active; inconclusive = weak or mixed curves, or effect the other way; inactive = no such curve, though single readings can be large or run the other way; the % refers to the signal ratio; note: potency is the fitted concentration of half-maximal effect). The gist of the method:
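Fluorescence-based beta-lactamase readout in HEK293H PPARg UAS-bla cells after 17 h compound exposure (37C) and 1 h B/G FRET substrate incubation at room temperature.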

The target of test [18] is Estrogen receptor (Homo sapiens) (UniProt P03372). The test can be described thus: qHTS assay to identify small molecule antagonists of the estrogen receptor alpha (ER-alpha) signaling pathway (AID 743069; active = well fitted curve in the direction sought with a large enough effect in the signal ratio in the repeat runs, not every such curve was filed as active; inconclusive = weak or mixed curves, or effect the other way; inactive = no such curve, though single readings can be large or run the other way; the % refers to the signal ratio). A digest of the protocol: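 Beta-lactamase FRET fluorescence is read after 2 hr at room temperature with LiveBLAzer B/G substrate. Before that, ER-alpha-bla HEK293 cells sit 4 hr after plating, then receive compound plus 17beta-estradiol and incubate 18 hr at 37C.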

A short description of test [19]: qHTS assay for small molecule activators of the heat shock response signaling pathway (AID 743210; active = well fitted activation curve with a large enough effect in the signal ratio in the repeat runs, with a control signal flat, not every such curve was filed as active; inconclusive = weak or mixed curves; the % refers to the signal ratio; note: series mostly up to about 63 µM). A digest of the protocol: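 Beta-lactamase reporter read-out: FRET substrate fluorescence after 2.5 h at RT, following 5 h compound treatment at 37 C of HeLa cells carrying HSE-driven bla reporter; quantitative HTS format.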
Test [20] has as its target Peroxisome proliferator-activated receptor gamma (Homo sapiens) (UniProt P37231). Briefly: qHTS assay to identify small molecule antagonists of the peroxisome proliferator-activated receptor gamma (PPARg) signaling pathway (AID 743191; calls by dose curve; note: series mostly up to about 63 µM; nearly all actives have a fitted effect of over 30% in size). The gist of the method: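 GeneBLAzer PPARg UAS-bla HEK293H cells, 5 h post-plating, exposed to compounds 17 h at 37C. LiveBLAzer B/G FRET substrate added for 1 h at room temperature; beta-lactamase reporter read by fluorescence intensity.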

Values joined by “and” are separate entries in the source; they are usually repeats but may differ in a detail not shown here. Equal entries are not always repeated. More than one record can exist for a structure, and the calls need not agree. Active and inactive are the calls of the source. Unless noted, calls come from the whole dose curve; as a rule, active = well fitted curve in the direction sought with a large enough effect in the repeat runs; inconclusive = weak or mixed curves; inactive = no such curve, though single readings can be large; an effect the other way counts as inactive or inconclusive.

Aryl hydrocarbon receptor (Homo sapiens), sequence (P35869 whole entry, looked up): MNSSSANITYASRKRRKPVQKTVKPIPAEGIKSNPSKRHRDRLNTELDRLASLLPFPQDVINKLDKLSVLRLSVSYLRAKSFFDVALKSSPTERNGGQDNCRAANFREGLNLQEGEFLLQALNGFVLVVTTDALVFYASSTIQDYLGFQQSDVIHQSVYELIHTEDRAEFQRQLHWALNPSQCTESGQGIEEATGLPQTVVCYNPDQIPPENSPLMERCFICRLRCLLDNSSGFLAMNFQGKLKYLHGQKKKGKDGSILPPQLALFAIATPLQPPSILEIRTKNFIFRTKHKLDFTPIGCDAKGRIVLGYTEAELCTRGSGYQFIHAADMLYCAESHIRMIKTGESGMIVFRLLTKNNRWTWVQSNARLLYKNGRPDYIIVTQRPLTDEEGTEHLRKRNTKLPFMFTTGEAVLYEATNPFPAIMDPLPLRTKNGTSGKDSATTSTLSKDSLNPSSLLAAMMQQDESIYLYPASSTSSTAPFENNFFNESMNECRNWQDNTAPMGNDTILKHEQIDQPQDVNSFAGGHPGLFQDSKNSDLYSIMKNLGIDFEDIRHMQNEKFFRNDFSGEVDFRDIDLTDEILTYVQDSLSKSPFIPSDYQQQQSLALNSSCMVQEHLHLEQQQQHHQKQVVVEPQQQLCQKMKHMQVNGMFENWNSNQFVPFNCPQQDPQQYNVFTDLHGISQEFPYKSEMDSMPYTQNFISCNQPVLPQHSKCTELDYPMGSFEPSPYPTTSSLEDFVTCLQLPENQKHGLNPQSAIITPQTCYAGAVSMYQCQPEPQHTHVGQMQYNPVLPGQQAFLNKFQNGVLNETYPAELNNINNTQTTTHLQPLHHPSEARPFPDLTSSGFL
Aromatase (Homo sapiens), sequence (P11511 whole entry, looked up): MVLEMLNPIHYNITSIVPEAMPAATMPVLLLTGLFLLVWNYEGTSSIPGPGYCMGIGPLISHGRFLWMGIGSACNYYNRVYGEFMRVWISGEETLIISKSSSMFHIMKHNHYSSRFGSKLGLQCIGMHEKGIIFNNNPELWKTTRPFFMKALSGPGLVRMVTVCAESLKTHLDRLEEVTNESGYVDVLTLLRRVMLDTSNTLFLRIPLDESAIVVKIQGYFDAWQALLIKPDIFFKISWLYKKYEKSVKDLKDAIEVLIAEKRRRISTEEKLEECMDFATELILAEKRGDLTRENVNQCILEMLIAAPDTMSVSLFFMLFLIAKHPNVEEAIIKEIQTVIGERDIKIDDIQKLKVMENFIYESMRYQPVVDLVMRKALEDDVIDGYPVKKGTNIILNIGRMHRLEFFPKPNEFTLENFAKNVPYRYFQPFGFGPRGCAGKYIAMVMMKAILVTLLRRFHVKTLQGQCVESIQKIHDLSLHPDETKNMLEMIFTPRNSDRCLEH
Estrogen receptor (Homo sapiens), sequence (P03372 whole entry, looked up): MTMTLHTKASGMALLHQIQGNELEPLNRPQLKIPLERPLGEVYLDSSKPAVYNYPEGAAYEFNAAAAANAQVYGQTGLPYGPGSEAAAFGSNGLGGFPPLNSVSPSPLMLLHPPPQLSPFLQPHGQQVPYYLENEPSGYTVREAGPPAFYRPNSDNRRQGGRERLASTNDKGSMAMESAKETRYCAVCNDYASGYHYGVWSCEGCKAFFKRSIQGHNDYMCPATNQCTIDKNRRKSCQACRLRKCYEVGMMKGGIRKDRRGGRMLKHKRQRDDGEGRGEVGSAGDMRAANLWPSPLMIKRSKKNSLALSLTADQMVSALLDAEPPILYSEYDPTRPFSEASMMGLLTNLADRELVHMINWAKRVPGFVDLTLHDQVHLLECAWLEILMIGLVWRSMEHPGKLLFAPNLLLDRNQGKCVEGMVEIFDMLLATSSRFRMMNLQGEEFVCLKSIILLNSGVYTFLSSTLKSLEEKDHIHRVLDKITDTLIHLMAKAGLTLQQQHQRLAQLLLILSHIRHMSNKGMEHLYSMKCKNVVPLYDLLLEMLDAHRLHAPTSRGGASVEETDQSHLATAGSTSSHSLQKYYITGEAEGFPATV
Peroxisome proliferator-activated receptor gamma (Homo sapiens), sequence (P37231 whole entry, looked up): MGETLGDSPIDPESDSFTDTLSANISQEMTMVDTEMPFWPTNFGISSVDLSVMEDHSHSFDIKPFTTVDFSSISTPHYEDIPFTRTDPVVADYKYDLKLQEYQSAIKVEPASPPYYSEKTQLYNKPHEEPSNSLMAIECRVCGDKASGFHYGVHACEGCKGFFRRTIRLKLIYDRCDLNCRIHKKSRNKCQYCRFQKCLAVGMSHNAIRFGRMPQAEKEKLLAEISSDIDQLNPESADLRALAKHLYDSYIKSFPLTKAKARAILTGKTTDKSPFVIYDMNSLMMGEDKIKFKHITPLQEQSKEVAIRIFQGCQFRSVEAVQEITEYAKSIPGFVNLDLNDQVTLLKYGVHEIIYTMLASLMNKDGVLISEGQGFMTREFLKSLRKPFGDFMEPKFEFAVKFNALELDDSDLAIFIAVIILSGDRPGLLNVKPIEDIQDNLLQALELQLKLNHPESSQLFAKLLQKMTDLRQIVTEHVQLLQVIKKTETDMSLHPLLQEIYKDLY

In the case of `CCOC(=O)C(C)C(C)=O` (centres undefined), the Potency entry in [1], in [2], in test [3], in [4], in test [5] and in test [6] was “inactive” each time. Moreover, the Potency result in test [7], in test [8], in test [9], in test [10], in test [11] and in test [12] was “inactive” in each case. The Potency result in test [13] was “inactive”.

Regarding `COc1cc(C(=S)N2CCOCC2)ccc1O`, the Potency entry in test [1], in test [2], in test [3], in test [14], in test [15] and in test [16] was “inactive” each time. The Potency entry in [4], in test [5], in test [6], in [7], in test [8] and in test [17] was “inactive” in each case. In addition, the Potency result in [9], in test [10], in test [11], in [12] and in test [13] was “inactive” throughout.

For `BrC1CCC(Br)C(Br)CCC(Br)C(Br)CCC1Br` (centres undefined), the Potency in test [1] is 4.84 µM (active) and 13 µM (active); in [3] it was 48.8 µM (active); in [9] it was 16.5 µM (active); in test [13], 26.1 µM (active). The Potency result in test [2], in [18], in test [14], in [16], in [4] and in [7] was “inactive” each time. The Potency result in [8], in test [17] and in test [12] was “inactive” throughout.

Consider `O=Nc1ccc(Nc2ccccc2)cc1`, for which the Potency was 4.35 µM (active) and 5.45 µM (active) in [1]; 12.4 µM [inconclusive] (active) and 55 µM [activator] (active) in test [14]; 68.6 µM (active) in test [15]; 27.4 µM (active) in test [6]; 15.5 µM (active) in test [17]; 19.6 µM (active) and 43.6 µM (active) in [9]. Moreover, the Potency in test [10] was 3.06 µM (active); in [12] it was 34.7 µM (active); in test [13], 43.9 µM (active) and 38.9 µM (active). The Potency result in test [2], in [4], in [8] and in test [11] was “inactive” each time.

Take `O=S(=O)(O)c1ccc2nc(-c3ccccc3)[nH]c2c1`: the Potency result in test [1], in test [2], in test [4], in test [5], in test [6] and in test [7] was “inactive” throughout. Also, the Potency entry in test [8], in test [17], in test [9], in test [10] and in [19] was “inactive” throughout. Moreover, the Potency in test [11] was 20.6 µM (active) and inactive; in test [13] it was 8.29 µM (active).

In the case of `C/C=C/c1ccc(OCC)c(O)c1`, the Potency entry in [1], in test [2], in [3], in [4], in [5] and in test [6] was “inactive” throughout. Besides, the Potency entry in test [8], in test [17], in [20], in test [10], in test [11] and in [12] was “inactive” in each case. The Potency entry in [19] and in [13] was “inactive” in each case.

For `CCCCCC(=O)O[C@]1(C(C)=O)CC[C@H]2[C@@H]3CCC4=CC(=O)CC[C@]4(C)[C@H]3CC[C@@]21C`, the Potency in test [1] is 10.6 µM (active) and 19.2 µM (active); in test [5], “inactive and 54.1 µM (active)”; in test [11], 54.1 µM (active); in test [13], 48.6 µM (active) and 29.8 µM (active). Further, the Potency entry in test [2], in test [14], in test [4], in test [6], in test [7] and in [8] was “inactive” throughout. For the same molecule, the Potency entry in test [17] and in test [12] was “inactive” in each case.

In the case of `CC(C)(C)c1ccc(O)c(C(C)(C)C)c1`, the Potency in [1] was 30.5 µM (active) and 24.3 µM (active); in test [3], 34.5 µM (active) and inactive; in test [16], 48.6 µM (active); in test [5], 54.3 µM (active) and 54.5 µM (active); in [6], 48.4 µM (active) and 48.6 µM (active); in test [9], 48.8 µM (active) and 38.9 µM (active). Besides, the Potency in [11] is 61.1 µM (active); in test [12], 48.8 µM (active) and 43.6 µM (active); in [13], 38.7 µM (active) and 49 µM (active). For the same molecule, the Potency result in [18], in test [4], in test [7], in [8] and in [17] was “inactive” throughout.

The record behind these values is PubChem BioAssay (Tox21).
